Test results as given in PubChem BioAssay AID645 (SRMLSC, 2007).
Among all 65,000 compounds or so, about 450 (0.69%) were called active.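 Rule for the calls: active = HER2 level under 5% of the carrier-only control; inconclusive = no clear call, values can overlap the other calls; inactive = the rest.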 What follows is part of a selection rich in actives, with near analogues and random picks from the rest.

What follows are molecules tested against Receptor tyrosine-protein kinase erbB-2 (Homo sapiens) (UniProt P04626) (assay: inhibitors of Her2 protein expression, primary screen, SKBR-3 cells, AlphaScreen, 66K library (AID 645;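 note: 100% = DMSO carrier and 0% = 500 nM PU-H71 HSP90 inhibitor; lower value means stronger loss of Her2 protein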)). Conditions: SKBR-3 HER2 protein level, 18-24 h, at 10 µM, stronger effect = lower value.
Chain of Receptor tyrosine-protein kinase erbB-2 (Homo sapiens) (P04626 whole entry, looked up): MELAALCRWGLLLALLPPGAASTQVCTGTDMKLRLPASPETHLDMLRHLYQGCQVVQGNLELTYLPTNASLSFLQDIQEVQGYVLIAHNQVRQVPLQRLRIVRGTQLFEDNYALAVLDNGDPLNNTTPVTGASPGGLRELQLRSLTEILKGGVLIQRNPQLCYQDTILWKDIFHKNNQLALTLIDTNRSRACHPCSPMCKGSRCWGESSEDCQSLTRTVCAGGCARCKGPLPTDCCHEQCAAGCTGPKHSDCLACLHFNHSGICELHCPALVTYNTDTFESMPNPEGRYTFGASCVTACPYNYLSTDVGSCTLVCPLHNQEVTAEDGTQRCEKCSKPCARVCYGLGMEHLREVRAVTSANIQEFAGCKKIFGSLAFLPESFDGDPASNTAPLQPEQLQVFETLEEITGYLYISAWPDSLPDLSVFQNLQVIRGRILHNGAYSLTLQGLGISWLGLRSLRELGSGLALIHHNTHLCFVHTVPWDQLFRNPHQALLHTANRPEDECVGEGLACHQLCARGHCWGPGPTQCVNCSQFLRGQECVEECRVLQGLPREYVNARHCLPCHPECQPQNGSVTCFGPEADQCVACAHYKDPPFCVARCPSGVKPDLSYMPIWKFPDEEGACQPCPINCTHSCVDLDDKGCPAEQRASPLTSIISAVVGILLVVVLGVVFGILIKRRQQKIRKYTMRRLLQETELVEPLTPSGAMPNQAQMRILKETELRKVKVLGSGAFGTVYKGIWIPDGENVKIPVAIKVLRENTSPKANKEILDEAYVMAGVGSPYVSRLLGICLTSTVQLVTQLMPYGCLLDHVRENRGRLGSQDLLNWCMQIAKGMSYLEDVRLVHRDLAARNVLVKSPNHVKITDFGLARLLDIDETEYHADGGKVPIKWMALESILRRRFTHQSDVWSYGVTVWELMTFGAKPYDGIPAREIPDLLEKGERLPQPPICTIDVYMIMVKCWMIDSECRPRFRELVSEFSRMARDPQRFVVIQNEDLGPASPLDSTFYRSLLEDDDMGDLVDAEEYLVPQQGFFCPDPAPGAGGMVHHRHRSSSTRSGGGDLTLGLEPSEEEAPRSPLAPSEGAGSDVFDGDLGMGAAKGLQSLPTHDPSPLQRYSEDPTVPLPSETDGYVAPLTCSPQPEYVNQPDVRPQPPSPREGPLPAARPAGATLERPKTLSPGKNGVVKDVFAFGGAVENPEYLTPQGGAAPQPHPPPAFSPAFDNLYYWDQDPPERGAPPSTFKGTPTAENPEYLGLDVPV

Structure (SMILES)	HER2 level % of control
COc1cc(C2C(C(=O)Nc3ccccc3OC)=C(C)Nc3ncnn32)ccc1O (stereo unspecified)	106% (inactive)
COc1ccc(CC(=O)Nc2nc3n(n2)C(c2ccccc2)CC(=O)N3)cc1OC (stereo unspecified)	104% (inactive)
Cn1c(-c2ccc(F)cc2)cnc1SCC(=O)NCc1ccco1	85.8% (inactive)
c1ccc2cc3[nH]c(CN4CCCCC4)nc3cc2c1	96.1% (inactive)
CCCc1[nH]nc2c1C(c1ccc(OC)c(Cn3nc(C)c(Br)c3C)c1)C(C#N)=C(N)O2 (stereo unspecified)	-20.4% (active)
Brc1cnc(N2CCCC2)nc1N1CCCCC1	69.2% (inactive)
O=C(Nc1cccc(Cl)c1)OCc1ccccn1	91.3% (inactive)
CC1CCc2c(sc3c2C2=NS(=O)(=O)CCN2C=N3)C1 (stereo unspecified)	111% (inactive)
CCN1CCc2c(C#N)c(NCc3ccccc3)nc(NCCO)c2C1	94.1% (inactive)
COc1cccc(C(=O)Nc2c3c(nn2-c2cccc(C)c2C)CS(=O)(=O)C3)c1OC	119% (inactive)
CCN(CC)S(=O)(=O)c1ccc(NC(=O)CN(c2cccc(F)c2)S(C)(=O)=O)cc1	152% (inactive)
COC(=O)C1C(=O)c2c([nH]c(C(=O)OCCSC)c2C)CC1C (stereo unspecified)	99.8% (inactive)
Cc1nc2ccc(S(=O)(=O)NC(C(=O)N3CCCCCC3)C(C)C)cc2s1 (stereo unspecified)	82.8% (inactive)
COC(=O)Nc1c(C)n(C)n(-c2ccccc2)c1=O	89.1% (inactive)
CCC(C)n1[nH]c(=O)c2c(C)cc(C)nc21 (stereo unspecified)	116% (inactive)
CCCn1c(SCC(=O)c2ccc3c(c2)OCCO3)nnc1C(C)C	116% (inactive)
CC1(C)CC(=O)NC=C(c2ccccc2)C1	-32.3% (active)
CC(=O)NC1=NC(=O)CS1	76.7% (inactive)
Cc1ccc(N2CCN(S(=O)(=O)N(C)C)CC2)cc1Cl	105% (inactive)
c1cc(-n2cnnn2)ccc1NC1=NCCC1	92.1% (inactive)
CCN1C(=O)/C(=C2\SC(N3CCCCC3)=NC2=O)c2ccccc21	121% (inactive)
Cc1nc2cc(S(=O)(=O)C(F)(F)F)ccc2s1	-17.7% (active)
O=C(O)CN(Cc1ccco1)S(=O)(=O)c1ccccc1	110% (inactive)
N#CCCn1cnc2ccccc21	106% (inactive)

Structure (SMILES)	HER2 level % of control
Cn1c(SCC(=O)Nc2cccc(O)c2)nnc1-c1ccc(S(=O)(=O)N2CCOCC2)cc1	100% (inactive)
O=S(=O)(Nc1ccccc1N1CCOCC1)c1ccc(Cl)s1	95.5% (inactive)
CNC(=O)c1cc2c(ccc3ccccc32)oc1=N	74.1% (inactive)
CCn1nc(C(=O)OCC(=O)N2c3ccccc3CC2C)c2ccccc2c1=O (stereo unspecified)	106% (inactive)
COc1ccc(-c2nnc(SC(=O)N3c4ccccc4Sc4ccccc43)o2)cc1	-15.7% (active)
OCCNCCCCOc1ccccc1F	116% (inactive)
CCC(c1nnnn1Cc1ccco1)N(Cc1cc2cc(OC)ccc2[nH]c1=O)C1CCCCC1 (stereo unspecified)	1.98% (active)
CCCc1nc(SCC(=O)Nc2ccccc2OC)c2c(=O)n(C)c(=O)n(C)c2n1	31% (inactive)
Cc1cc(C)nc(NC(=O)C(C)N2C(=O)c3ccccc3C2=O)n1 (stereo unspecified)	89.5% (inactive)
COc1ccc(OCC(=O)OCCN(C)C)cc1	117% (inactive)
CCC(=NC1CC(C)(C)NC(C)(C)C1)C1=C(O)CC(C)(C)CC1=O	76% (inactive)
CCOc1ccc(NCCC(=O)c2ccc3c(c2)OCO3)cc1	95.7% (inactive)
Nc1nonc1-c1noc(-c2ccc(Br)o2)n1	79.9% (inactive)
CCOC(=O)CSc1nncc2ccc(OC)c(OC)c12	115% (inactive)
COc1ccc(C(c2nnnn2C2CCCCC2)N2CCN(c3ccccc3F)CC2)cc1 (stereo unspecified)	80.7% (inactive)
O=C(NCc1cccs1)c1ccc2c(c1)ncn2C1CCCC1	121% (inactive)
Cc1nnc(NC2=NCCCCC2)o1	106% (inactive)
CCOC(=O)Cc1csc(NC(=O)C(C)(C)C)n1	135% (inactive)
OC1CN=C2Sc3ccccc3N2C1 (stereo unspecified)	119% (inactive)
O=C(NCCCN1CCN(C2CCCCC2)CC1)Nc1ccccc1C(F)(F)F	82.5% (inactive)
COc1cc(NS(=O)(=O)c2ccc(NC(C)=O)cc2)cc(OC)c1	90.4% (inactive)
CCc1c(O)nc(SCC(=O)N2CCCCC2)n(-c2ccccc2C)c1=O	114% (inactive)
COc1ccc2oc(C)c(NC(C)=O)c2c1	71.5% (inactive)
COc1ccc(NC(C)=O)cc1NC(=O)CN1CCN(C2c3ccccc3-c3ccccc32)CC1	71.4% (inactive)

Structure (SMILES)	HER2 level % of control
Cc1cc(C(=O)Nc2c(C)n(C)n(-c3ccccc3)c2=O)cs1	91.6% (inactive)
CC(C)Cc1nc(N2CCOCC2)c(C#N)c2c1CCC2	106% (inactive)
CN(C)c1nc2n(c(=O)n1)CCO2	93.2% (inactive)
CC1(C)CC(O)C(CCC(O)c2ccccc2)C(C)(C)N1 (stereo unspecified)	89.8% (inactive)
COC(=O)CN(c1nc(C)c(Cl)c(OC)n1)S(=O)(=O)c1ccc(C)cc1	103% (inactive)
CC(C)c1ccc(OCC(O)Cn2cnc3ccccc32)cc1 (stereo unspecified)	83.1% (inactive)
CC(C)CCNc1nc(N2CCCC2)c2c(c1C#N)CCN(C)C2	-0.705% (active)
COc1ccccc1-n1nnnc1S(=O)(=O)Cc1ccc(Cl)cc1	-1.27% (active)
CCOC(=O)N1CCC(NC(=O)c2cnn3ccccc23)CC1	106% (inactive)
Cc1ccccc1N1CC(c2nc3ccccc3[nH]2)CC1=O (stereo unspecified)	99.4% (inactive)
OC(COc1cccc2ccccc12)CN1CCN(c2ccccn2)CC1 (stereo unspecified)	105% (inactive)
CCC(=O)NC(=Nc1nc2ccccc2s1)NC(=O)CC	76% (inactive)
Cc1cc(C)c2c(c1)c(C)cc1nnc(SCC(=O)NCc3ccco3)n12	104% (inactive)
Cc1cc(OCCN2CCCC2)ccc1C(C)C	63% (inactive)
COCCCNC(=O)CCc1nc2cccnc2n1Cc1ccc(OC)cc1	96.5% (inactive)
O=C1c2oc3ccccc3c(=O)c2C(c2cccc(O)c2)N1c1ccccn1 (stereo unspecified)	95% (inactive)
CSc1cccc(NC(=O)CSc2ccccc2)c1	95.7% (inactive)
CCC(c1nnnn1Cc1ccccc1)N(Cc1cc2cc(OC)ccc2[nH]c1=O)CC1CCCO1 (stereo unspecified)	117% (inactive)
O=C1c2ccccc2C(O)N1Cc1ccccc1Cl (stereo unspecified)	99% (inactive)
C=C(C)COc1ccc(-c2n[nH]c(C)c2-c2ccccc2OC)c(O)c1	-9.89% (active)
CCn1cc(C(=O)NCC2CCCO2)c(=O)c2cc(S(=O)(=O)N3CCCCC3)ccc21 (stereo unspecified)	108% (inactive)
CC1CCC(NS(=O)(=O)c2ccc3c(c2)n(C)c(=O)c(=O)n3C)CC1 (stereo unspecified)	76.3% (inactive)
c1ccc2cc(OCCN3CCCC3)ccc2c1	-25.1% (active)
CC(=O)c1c(C)n(-c2ccc(N(C)C)cc2)c2ccc(OCC(N)=O)cc12	64.8% (inactive)

Structure (SMILES)	HER2 level % of control
CCC1(C)N(O)C(C)(C)C(c2ccc(OC)cc2)=[N+]1[O-] (stereo unspecified)	90.2% (inactive)
COc1ccccc1N1CCN(Cc2nnnn2CCc2ccccc2)CC1	102% (inactive)
CCn1ncc(Br)c1C(=O)Nc1cc(C)ccc1F	75.8% (inactive)
CCc1cc2c(=O)c(-c3ccon3)c(N)oc2cc1OC	49.1% (inactive)
COc1ccc(CN2CN(C(C)C)CSC2=S)cc1	10.7% (inactive)
CCCN1C(=O)C(NS(=O)(=O)c2ccc(N)cc2)(C(F)(F)F)C(C(=O)OC)=C1C (stereo unspecified)	126% (inactive)
CCCCCCC(=O)N(O)C1CC(=O)N(c2ccccc2)C1=O (stereo unspecified)	81.1% (inactive)
COc1ccc(-c2n[nH]c(C)c2-c2ccc(OC)c(OC)c2)c(O)c1	82.6% (inactive)
CSC1=N/C(=C\C=C\c2cccs2)C(=O)S1	0.09% (active)
OC(COc1ccc2ccccc2c1)CN1CCOCC1 (stereo unspecified)	113% (inactive)
COCCNCCOCCOc1cccc(OC)c1	102% (inactive)
Nc1cc(=O)nc(SCc2ccccc2)n1Cc1ccco1	77% (inactive)
O=c1[nH]c(CSc2ncc(-c3ccc(F)cc3)n2Cc2ccco2)nc2ccccc12	-21.8% (active)
CCCC1CC(C)(C(=O)Cn2[nH]c(=O)ccc2=O)OC1=O (stereo unspecified)	109% (inactive)
C=CCn1c(N)c(S(=O)(=O)c2cccs2)c2nc3ccccc3nc21	86.9% (inactive)
CCOc1ccc(OCc2ccc(C(=O)Nc3cccc(C)n3)o2)cc1	68.1% (inactive)
Cc1ccc(NC(=O)C2CC(c3ccc(F)cc3)=NO2)cc1 (stereo unspecified)	127% (inactive)
Cn1c(=O)c2cn(-c3cccc4ccccc34)cc2n(C)c1=O	94.5% (inactive)
COc1ccc(N2C(=O)CN=C2Nc2cccc(C)c2C)cc1OC	70.2% (inactive)
COc1ccc(C2C(C#N)=C(N)Oc3n[nH]c(C)c32)cc1CN1CCN(c2ccc(F)cc2)CC1 (stereo unspecified)	117% (inactive)
Cc1sc2c(c1C)c(=O)n(-c1ccccc1)c1nncn21	86.7% (inactive)
C=C(C)COc1ccc(-c2n[nH]c(C)c2-c2ccccc2)c(O)c1	68.6% (inactive)
CCCc1[nH]nc2c1C(c1ccc(Br)s1)C(C#N)=C(N)O2 (stereo unspecified)	124% (inactive)
COc1ccc(-c2nnc(SC(C)C#N)o2)cc1 (stereo unspecified)	127% (inactive)
